Mac1 fbg inh = blocks human CD11b/CD18 adhesion to fibrinogen. P05107+P11215. K562 CD11b/CD18 adhesion to fibrinogen, ATPlite luminescence; Mn2+ added to activate the integrin. inhibition, % at 10 µM. 93,000 tested, 0.54% active. AID 1497;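 active = primary inhibition of 50% or more at 10 µM, then 40% or more on retest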
Target sequence (P05107 whole entry, looked up, other chains not shown): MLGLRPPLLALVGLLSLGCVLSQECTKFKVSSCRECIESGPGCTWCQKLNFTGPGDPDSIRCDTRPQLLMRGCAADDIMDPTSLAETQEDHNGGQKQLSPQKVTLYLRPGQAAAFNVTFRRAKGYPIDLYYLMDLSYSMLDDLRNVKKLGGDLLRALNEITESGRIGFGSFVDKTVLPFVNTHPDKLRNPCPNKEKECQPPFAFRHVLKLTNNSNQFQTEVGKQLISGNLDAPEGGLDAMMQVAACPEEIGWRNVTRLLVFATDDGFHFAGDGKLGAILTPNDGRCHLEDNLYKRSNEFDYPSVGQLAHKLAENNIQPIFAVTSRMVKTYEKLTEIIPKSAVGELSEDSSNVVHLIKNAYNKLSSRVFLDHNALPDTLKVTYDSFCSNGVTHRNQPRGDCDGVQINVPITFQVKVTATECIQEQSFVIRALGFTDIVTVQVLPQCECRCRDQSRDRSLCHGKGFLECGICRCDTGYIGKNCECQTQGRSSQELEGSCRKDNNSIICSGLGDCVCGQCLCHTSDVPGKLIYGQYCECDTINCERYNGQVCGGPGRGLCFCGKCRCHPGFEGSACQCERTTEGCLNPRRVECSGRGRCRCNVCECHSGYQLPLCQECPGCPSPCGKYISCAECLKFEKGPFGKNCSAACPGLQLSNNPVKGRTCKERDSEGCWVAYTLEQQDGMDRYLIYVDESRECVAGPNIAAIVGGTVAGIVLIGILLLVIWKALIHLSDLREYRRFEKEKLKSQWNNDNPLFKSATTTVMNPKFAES
WNV NS2B-NS3 inh = WNV NS2B-NS3 proteinase inhibition; 65,000 tested, 0.18% active; WNV NS2B-NS3 protease, fluorogenic substrate Ex360/Em465; active compounds read low; z-score (test concentration not listed); P06935; AID 577; in the data active = z-score below about -3
CD11b adhes enh = enhancers of human CD11b/CD18 binding to fibrinogen | K562 CD11b/CD18 adhesion to fibrinogen, ATPlite luminescence | P05107+P11215 | 93,000 tested, 0.07% active | activation, % at 10 µM | AID 1499;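 active = 10 µM primary screen giving 50% or more activity, confirmed by 40% or more on retest at that dose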
Numbers without * were called inactive; nt = no result shown. Hits are enriched below; roughly 0.6% of the tested compounds scored in any of these assays.

SMILES | Mac1 fbg inh | WNV NS2B-NS3 inh | CD11b adhes enh
Cc1ccccc1Oc1cccc(C(=O)/C(C#N)=C/N(C)C)c1 | -5.2 | nt | -0.7
O=C(COC(=O)/C=C/C(=O)OCC(=O)NC12CC3CC(CC(C3)C1)C2)NC12CC3CC(CC(C3)C1)C2 | 14.0 | nt | 1.0
Cc1ccc(Nc2nnc(SCC(=O)Nc3ccc(S(=O)(=O)N4CCOCC4)cc3)s2)cc1 | 52.0* | nt | -1.6
N#Cc1c(NC(=O)c2ccc(Br)o2)n(-c2ccccc2)c2nc3ccccc3nc12 | nt | -0.12 | nt
O=C(COC(=O)c1ccc2c(c1)OCO2)NCc1ccc(Cl)cc1 | -1.1 | -0.93 | 2.4
O=c1cc(CSc2nc3ccccc3[nH]2)c2ccccc2[nH]1 | 0.3 | nt | 0.9
O=C(NCC1COc2ccccc2O1)C1CCCN(S(=O)(=O)c2cnc[nH]2)C1 (configuration not stated) | -0.5 | -0.48 | -4.6
O=C1C2C3C=CC(C3)C2C(=O)N1/N=C/c1cn(Cc2ccc(F)cc2)c2ccccc12 (configuration not stated) | -7.9 | nt | 10.6
Fc1ccccc1CNC(=S)Nc1cccc(C(F)(F)F)c1 | 49.0 | nt | -3.0
O=C(c1ccc(Cl)cc1)N1CCN(c2nc(N3CCCCC3)nc(N3CCCCC3)n2)CC1 | nt | -0.15 | nt
CCCc1nnc(NC(=O)c2c(O)c3cccc4c3n(c2=O)CC4)s1 | 92.6* | 0.23 | 37.6
COc1cccc(C(=O)/C=C/Nc2cccc(O)c2)c1 | 90.7* | nt | -7.3
COc1cccc(C2/C(=C(\O)c3ccc4c(c3)OCCO4)C(=O)C(=O)N2CCCN(C)C)c1OC (configuration not stated) | nt | 0.43 | nt
O=C(CCSc1nnc(-c2ccco2)o1)Nc1ccc(Cl)cc1 | -0.9 | 0.56 | 2.2
O=C(O)CC(C(=O)O)N1C(=O)/C(=C/c2ccc(-c3nc4ccccc4s3)o2)SC1=S (configuration not stated) | -11.7 | nt | 2.1
COC(=O)c1nc2n(n1)C(c1cc(OC)ccc1OC)C(C(=O)OC1CCCCC1)=C(C)N2 (configuration not stated) | -7.3 | 1.32 | -4.3
CCN(CC)c1ccc(Nc2nc(N3CCOCC3)c3ccccc3n2)cc1 | 65.2* | nt | -2.5
CSc1ccccc1C(=O)Nc1ccc2c(c1)OCCO2 | -6.0 | nt | -2.3
CCN(CC)c1ccc(-n2c(O)c(C=C3N=c4ccccc4=N3)sc2=S)cc1 | 2.2 | nt | 100.3
CS(=O)(=O)N(CC(=O)Nc1cc(Cl)ccc1Cl)c1ccccc1 | -2.9 | nt | 3.1
CNC(=O)COC(=O)c1ccc(-c2nc3ccccc3s2)s1 | 64.1* | nt | 10.6
COc1ccc(C(=O)/C=C/Nc2ccc([N+](=O)[O-])cc2C)cc1OC | 0.6 | nt | 53.3*
CCOc1cccc2cc(-c3nnc(-c4ccccc4)o3)c(=O)oc12 | nt | -0.09 | nt
CCn1c(SCC(=O)Nc2nccs2)nnc1-c1ccc(S(=O)(=O)N2CCCCCC2)cc1 | 16.2 | nt | 0.3
Cc1cccc(N2CCN(C(=O)c3c(C)nn(Cc4ccccc4Cl)c3C)CC2)c1C | 52.3* | nt | -3.8
SMILES | Mac1 fbg inh | WNV NS2B-NS3 inh | CD11b adhes enh
Cc1[nH]n(-c2ccc(F)cc2)c(=O)c1/C=N/c1sc2c(c1C#N)CCCC2 | 35.0 | nt | -10.8
COc1ccc(Cc2nc(C(=O)Nc3ccc(F)cc3)cs2)cc1 | 82.2* | nt | -5.9
CC1(C)CSC(=NCc2ccccc2)N1C(=O)c1cccc([N+](=O)[O-])c1 | -5.8 | nt | -3.8
CCOC(=O)NC1(NC2CCCCC2)Oc2ccccc2O1 | -12.1 | -0.63 | -1.4
O=C(CSc1nnc(SCc2cccc3ccccc23)s1)N=Nc1c(O)[nH]c2ccccc12 | -18.7 | nt | 87.2
CCC(C)Sc1nc2ccccc2n1CC(=O)O (configuration not stated) | -2.9 | nt | -3.4
CN(/N=C/c1ccc(O)cc1O)c1nc(-c2ccccc2)cc(-c2ccccc2)n1 | -15.8 | nt | 25.4
CCCCN=c1scc(-c2ccc3c(c2)NC(=O)CO3)n1N=C1CCCC1 | 34.8 | nt | -4.4
CCc1cccc(CC)c1NC(=S)N1CCn2cccc2C1c1cccnc1 (configuration not stated) | -3.4 | nt | 4.1
O=C(CSc1nnc(Nc2ccccc2)s1)Nc1ccc(S(=O)(=O)N2CCOCC2)cc1 | 32.8 | nt | -5.2
CCCn1c(=O)c(C(=O)Nc2nnc(C)s2)c(O)c2ccccc21 | nt | -0.87 | nt
COc1cccc(C(=O)/C=C/Nc2ccc(NC(C)=O)cc2)c1 | -5.1 | nt | 0.2
Cc1cccc(C(=O)NNC2=C(C(=O)C(F)(F)F)CCC2)c1O | 96.4* | nt | -7.3
S=c1[nH]nc(-c2cc3c(s2)-c2ccccc2CC3)o1 | 64.5* | nt | -7.3
COc1ccc(CCNC(=O)c2c(O)c3cccc4c3n(c2=O)CC4)cc1 | nt | -4.66* | nt
Cc1cccc(C(=O)c2cnc3ccccc3c2-c2ccccc2)c1 | 58.6* | nt | -2.3
O=C(Nc1nccs1)c1cc2c(s1)CCCCC2 | 72.3* | nt | -4.6
O=C(NCCc1ccccc1)c1c(O)c2cccc3c2n(c1=O)CC3 | 27.1 | -0.46 | 0.1
Cc1cc(OCC(=O)Nc2ccncc2)cc(C)c1Br | 84.2* | nt | -8.7
c1ccc2nc3c(nc2c1)c1ccccc1n3CCN1CCOCC1 | -33.6 | -2.2 | 5.3
CCCc1ccc(-c2cc(C(=O)Nc3ccc([N+](=O)[O-])cn3)c3ccccc3n2)cc1 | 23.3 | nt | -5.3
c1ccc(N2CCN(c3c4c(nc5ncnn35)CCC4)CC2)cc1 | -11.8 | -0.34 | -2.3
NNC(=O)c1cc2c(s1)CCCCCC2 | 12.8 | nt | 5.9
O=C(CSc1ccc2ccccc2c1)Nc1ccncc1 | 85.9* | nt | -5.1
O=C(CSc1n[nH]c(-c2ccccc2Br)n1)NCCN1C(=O)CSC1=O | -3.5 | nt | 2.0
SMILES | Mac1 fbg inh | WNV NS2B-NS3 inh | CD11b adhes enh
COC(=O)C(C(C)=O)C1=C/C(=N\S(=O)(=O)c2ccc(C)cc2)c2ccccc2C1=O (configuration not stated) | 65.9* | nt | -2.3
CN(CCCC(=O)Nc1ccncc1)S(=O)(=O)c1ccc(Cl)cc1 | 50.3* | -0.57 | -5.9
CC/C(=N\OC(=O)c1ccc(OC(C)C)cc1)c1ccc(C)cc1 | 80.3* | nt | -6.8
O=C(NC(Cc1ccccc1)C(=O)O)/C(=C/c1ccc(F)cc1)NC(=O)c1ccccc1 (configuration not stated) | 19.4 | nt | -2.9
O=C1C2C3C=CC(C3)C2C(=O)N1/N=C/c1cc(Br)cc([N+](=O)[O-])c1O (configuration not stated) | 57.3* | nt | -8.1
CCOC(=O)Cc1csc(NC(=O)CCS(=O)(=O)Cc2ccccc2)n1 | 10.1 | -0.56 | -3.6
Cc1cccc(N2CCN(C(=O)c3ccncc3)CC2)c1C | 8.3 | -0.47 | 0.2
CC1CCCC(C)N1CC(C)(C)NS(=O)(=O)c1ccc(Cl)cc1 (configuration not stated) | -1.1 | nt | -3.5
Cc1nc2ccc(NS(=O)(=O)c3ccc4c(c3)OCCO4)cc2s1 | 102.2* | nt | -10.1
CSc1nnc(-c2cc3c(s2)-c2ccccc2CC3)o1 | 3.6 | nt | 5.0
CCCCn1ccnc1C(=O)c1cccc(S(=O)(=O)N2CC(C)CC(C)C2)c1 (configuration not stated) | -2.8 | nt | 2.2
COc1ccc(Cc2nc(C(=O)Nc3ccc(Cl)cc3)cs2)cc1 | 97.2 | nt | -8.5
O=C(N/N=C/C1C(c2ccccc2)C1(Cl)Cl)c1cccc(Cl)c1 (configuration not stated) | 41.5 | nt | -4.1
O=C(Nc1ccc(Cl)cc1)NC1CCCC1Cc1ccco1 (configuration not stated) | 12.2 | -4.85* | -2.6
COc1cccc(N2CCN(c3c4c(nc5ncnn35)CCC4)CC2)c1 | 51.4* | 0.01 | -5.0
COc1ccc(C(=O)/C=C/Nc2ccc([N+](=O)[O-])cc2C)c(OC)c1 | 5.2 | nt | 47.9

Screening results (PubChem BioAssay)
